Source: PubChem BioAssay
TDP1 cell CPT: growth inhibition of DT40 Tdp1-/-;hTDP1 cells with camptothecin (screen for TDP1 inhibitors). chicken DT40 Tdp1-/-;hTDP1 cells + 20 nM CPT, ATP luminescence, 48 h. Potency, µM (top dose mostly 46.2 µM), without a hit: at the highest dose activity change, negative = growth inhibition, hits mostly inhibitors. actives 12% (n = 420,000). AID 686979; further: potency means the concentration at half of the fitted maximal effect; nearly all actives have a fitted effect of over 55% in size
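Cell growth measured by CellTiter-Glo luminescence after a minimum 48 h, 37 C compound exposure with 20 nM CPT in Tdp1-knockout DT40 cells stably expressing hTDP1, seeded 400/well; qHTS titration format.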
TDP1 cell noCPT: qHTS for Inhibitors of human tyrosyl-DNA phosphodiesterase 1 (TDP1): qHTS in cells in absence of CPT; DT40 Tdp1-/- hTDP1 cells, no CPT, ATP luminescence, 48 h; Potency, µM (doses to about 46.2 µM), inactives show at the highest dose activity change, negative = growth inhibition, actives largely listed as inhibitors; actives 15% (n = 420,000); further: potency means the concentration at half of the fitted maximal effect; nearly all actives have a fitted effect of over 55% in size
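Stably hTDP1-transfected Tdp1-null chicken DT40 cells were treated with library compounds minus camptothecin and grown for at least 48 hr at 37 °C, after which cellular ATP was quantified by luminescence.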
IL-1B inflam inh: blocks inflammasome-driven IL-1 beta release. THP-1 LPS/ATP IL-1B secretion, AlphaLISA, 16 h; stronger effect = lower value. activity change, % at 57.5 µM. actives 4.7% (n = 360,000); in the data active means activity change below about -50%; inconclusive means mostly about -30% to -49%
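THP-1 cells pretreated 1 hr with compounds (up to 57.5 uM final), then stimulated with LPS (250 ng/mL final) plus ATP (1.25 mM final); secreted IL-1B measured by AlphaLISA after 16 hr, decreased signal indicating inhibition.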
HT1080 IDH1KD tx: kills HT-1080 cells with IDH1 knockdown | HT-1080 IDH1 knockdown viability, ATP luminescence, 48 h | Potency, µM (titrated, usually from 46.1 µM), inactives show at the highest dose activity, negative = toxicity, most hits filed as cytotoxic | actives 2% (n = 360,000) | AID 686971;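 further: potency means the concentration at half of the fitted maximal effect; 0% = DMSO wells and -100% = cell-free medium wells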
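Knockdown cells (IDH1KD HT-1080) received compounds 2 h after plating at 750 cells/well and were kept 48 h at 37 °C in 5% FBS RPMI. A CellTiter-Glo luminescence read gave % activity for curve fitting.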
HT1080NT lethal: kills 2HG-producing HT-1080-NT fibrosarcoma cells | HT-1080-NT fibrosarcoma viability, CellTiter-Glo ATP luminescence, 48 h | Potency, µM (top dose mostly 46.1 µM), without a hit: at the top dose activity, negative = less viability, usual class: cytotoxic | actives 1.6% (n = 360,000) | AID 686970;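 further: NT is the 2HG producing partner of a matched IDH1 knockdown line; potency means the concentration at half of the fitted maximal effect; 0% = DMSO-treated cells and -100% = media-only wells without cells; nearly all actives have a fitted effect of over 55% in size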
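Viability of the 2HG-overproducing fibrosarcoma line after 48 hours of compound exposure at 37 degrees C was determined by luminescence with CellTiter-Glo, and concentration-effect curves were then fitted and categorized.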
Numbers without * were called inactive; u = inconclusive; x = not tested or not shown; [ ] = remark or other dose. In the library only some 19% were active in any assay of this set; here they are far more common. Unless noted, the call rests on the fitted dose curve; in most records, active means well fitted curve in the direction sought with a large enough effect; inconclusive means small, poorly fitted or top-dose-only effect, or another doubt; inactive means no such curve, though single readings can be large; an effect the other way counts as inactive or inconclusive. Unless noted, on the % scale 0 is the no-effect control and ±100 the full control effect.

SMILES | TDP1 cell CPT | TDP1 cell noCPT | IL-1B inflam inh | HT1080 IDH1KD tx | HT1080NT lethal
CCc1c(C2CC2)ncn1Cc1cccc(-c2ccccc2)c1 | 1.84µM* | 1.84µM* | -59.8* | 16.4µM* | 20.6µM*
COc1ccc(-c2cc(C(=O)N3CCN(S(=O)(=O)c4ccc(C)cc4)CC3)[nH]n2)cc1 | u | u | -20.0 | -5.9% | 10.4%
O=C(Nc1cccnc1)c1sc(Nc2ccccc2)nc1-c1ccccc1 | u | u | -12.0 | -0.8% | 0.1%
CCCNC(=O)c1ccc(N2CCC3(CC2)CC(c2cccc(Br)c2)=NO3)c(NC(=O)c2ccccc2)c1 | u | 23.1µM* | -10.5 | -11.3% | -6.3%
CC(=O)Nc1cccc(C(=O)OCC(=O)N2CCC(c3ccccc3)=N2)c1 | -9.8% | -22.9% | -19.7 | 17.2% | 15.6%
O=[N+]([O-])c1ccc(Oc2ccc(-c3nnco3)cc2)c(Cl)c1 | -16.9% | -26.8% | -0.5 | -12.8% | -3.0%
CC(=O)c1ccc(N2CCN(S(=O)(=O)c3cc4[nH]c(=O)c(=O)[nH]c4cc3C)CC2)cc1 | 3.1% | -1.4% | -10.7 | 5.6% | 5.7%
Cc1cc(C)nc(N2C(=O)CC(Cc3ccc(Cl)cc3)C2=O)n1 (stereo not given) | 22.0% | -7.5% | 8.1 | 1.2% | 0.6%
Cc1ccccc1OCCSCc1nc2ccccc2[nH]1 | 16.4µM* | u | 6.8 | -21.3% | -16.6%
O=C(CSCc1ccccc1)N/N=C/c1cc2c(cc1Br)OCO2 | -73.9% | 18.4µM* | 0.0 | u | -24.9%
O=[N+]([O-])c1ccc(N2CCN(Cc3ccc(Br)o3)CC2)cc1 | u | -7.8% | -28.1 | -11.2% | -18.8%
COc1ccc(-n2c(SC3CCOC3=O)nc3ccccc3c2=O)cc1OC (stereo not given) | -14.0% | 2.6% | -13.5 | -2.0% | -2.9%
O=C(Cc1coc2cc3c(cc12)CCC3)NC1CCCCCCC1 | u | 0.0206µM* | 0.0 | -14.4% | 2.8%
CCC/C=C(\CCC)C(NC(=O)OCC(C)C)c1ccc(C(=O)OC)cc1 (stereo not given) | 23.1µM* | 14.6µM* | -4.3 | -11.7% | -2.1%
Cc1ccc(C2(C(F)(F)F)NC(=O)N3CCN=C3S2)cc1 (stereo not given) | 20.6µM* | u | x | 0.4% | 0.1%
CCC(=O)N1CCc2cc(S(=O)(=O)NCCC(=O)N3CCN(Cc4ccccc4)CC3)ccc21 | -14.5% | -27.8% | 1.3 | 2.8% | 0.1%
O=C(NCc1ccco1)c1cc2cc(Br)ccc2o1 | u | u | u | -6.8% | -11.4%
CCc1c(-c2ccccc2F)ncn1Cc1cccc(-c2ccccc2)c1 | 2.59µM* | 2.59µM* | 2.7 | 8.2µM* | 16.4µM*
Cc1ccc(CN2CCC(CNc3ncnc4onc(-c5ccc(F)cc5)c34)CC2)cc1 | -39.8% | 23.1µM* | x | x | x
O=C(NCc1ccc2[nH]c3c(c2c1)CCCC3)c1ccc(S(=O)(=O)N2CCCCC2)cc1 | -2.6% | -28.3% | 2.9 | -2.9% | -1.3%
C/C(=N\NC(=O)c1ccc(NS(=O)(=O)c2cccs2)cc1)c1ccc(O)cc1O | u | u | 164.6 | 23.1µM* | u
COc1cccc(C#Cc2c(C=O)n(C)c3ccccc23)c1 | 16.4µM* | 16.4µM* | 35.1 | u | -19.4%
CCOc1ccc(/C=C/C(=O)c2cc(Br)ccc(=O)c2O)cc1 | 4.61µM* | 3.66µM* | u | 23.1µM* | u
Cc1ccc(C)c(OCC(=O)N/N=C/c2c(C)nn(-c3ccccc3)c2Cl)c1C | 14.6µM* | 7.31µM* | 60.8 | 4.2% | 12.0%
COc1ccc(-c2cn3nc(N4CCCC(C(=O)NCc5ccc(Cl)cc5)C4)sc3n2)cc1 (stereo not given) | 9.2µM* | 8.2µM* | x | x | x
SMILES | TDP1 cell CPT | TDP1 cell noCPT | IL-1B inflam inh | HT1080 IDH1KD tx | HT1080NT lethal
Cc1cc(-c2ccccc2)nc(N/N=C/c2ccc([N+](=O)[O-])cc2)n1 | u | u | -86.8* | -8.5% | -8.5%
C=CCC[C@@H](Cc1ccc(F)cc1)C(=O)OC[C@@H](Cc1ccccc1)NC(=O)[C@@H](CC=C)CC(=O)N[C@@H](CO)Cc1ccccc1 | u | u | -16.8 | -16.0% | -3.9%
Clc1ccc(COc2cccc(CNCc3ccncc3)c2)cc1 | u | 18.4µM* | -15.2 | -26.8% | -13.7%
CCOC(=O)c1c(C)oc2nc(C)nc(N(C)Cc3ccccc3)c12 | 18.4µM* | 23.1µM* | x | x | x
O=c1oc(-c2ccccc2F)nc2c1cnn2-c1ccccc1 | u | 23.1µM* | 12.0 | 9.7%[9.24 µM] | -29.1%
COc1ccc(-c2cc3c(=O)n(CC(=O)N4CCN(C)CC4)ncn3n2)cc1 | 20.6µM* | -27.1% | 2.5 | 0.8% | 0.0%
COC(=O)C1CCN(Cc2ccc3c(c2)CN(C(=O)c2cc(C)nc(C)n2)CCO3)CC1 | 8.0%[9.04 µM] | -8.9% | x | x | x
CCCc1nc2c(sc3nc4c(cc32)COC(C)(C)C4)c(=O)n1Cc1ccco1 | u | u | 17.1 | u | 0.8%
Cc1ccsc1C(=O)OCC(=O)c1ccc(OC(F)F)cc1 | -3.7% | -17.6% | -1.7 | -3.8% | 0.4%
COc1ccc(CN2C(=O)c3ccccc3C2c2nnnn2-c2c(C)cccc2C)cc1OC (stereo not given) | u | u | -12.4 | 8.1% | -5.9%
CN1CCC(N(C)CC(=O)Nc2cccc(Oc3ccccc3)c2)CC1 | -20.2% | -13.4% | -1.8 | -3.2% | -28.6%
CCc1ccccc1N1C(=O)CC(Sc2nccc(C)n2)C1=O (stereo not given) | u | u | 0.3 | 4.5% | -0.1%
S=c1[nH]cnc2scc(-c3ccc(Cl)cc3)c12 | u | u | x | u | -29.9%
CCOc1ccc(C(C)=O)cc1CN1C(=O)C(=O)N(CC)C1=O | 3.3% | 10.5% | 8.0 | 5.9% | 11.8%
CCc1ccc(C2CC(=O)Nc3c2c(C)nn3-c2nc(C)cc(C)n2)cc1 (stereo not given) | 20.6µM* | 20.6µM* | x | x | x
Cc1ccc(C(=O)N2CCC(C(=O)c3ccc(Cl)cc3)CC2)cc1 | u | 11.6µM* | -11.3 | -10.8% | u
C/C(=C\c1ccco1)C1C(C#N)=C(N)OC2=C1C(=O)CC(C)(C)C2 (stereo not given) | 25.9µM* | u | -0.8 | 7.2% | 3.2%
CCOC(=O)c1cc(S(=O)(=O)N2CCN(c3ccc(C)cc3C)CC2)[nH]n1 | 9.2µM* | 20.6µM* | x | x | x
CCOC(=O)c1[nH]c2c(c1Cc1ccccc1)C(=O)CC(c1ccccc1)C2 (stereo not given) | 18.4µM* | 20.6µM* | x | x | x
